PubChem BioAssay (NCATS)
Inconclusive results are not listed. Entries that show only a call come without a potency. Active and inactive are the calls of the source. Unless noted, calls come from the whole dose curve; as a rule, active = well fitted curve in the direction sought with a large enough effect; inconclusive = small, poorly fitted or top-dose-only effect, or another doubt; inactive = no such curve, though single readings can be large; an effect the other way counts as inactive or inconclusive.

Legend:
[1] = molecular target: Tumor susceptibility gene 101 protein (Homo sapiens) (UniProt Q99816); experiment: qHTS Validation Assay for Iinhibitors of HIV-1 Budding by Blocking the Interaction of PTAP/TSG101 (AID 485342; calls by dose curve)
Sequence of Tumor susceptibility gene 101 protein (Homo sapiens) (Q99816 whole entry, looked up, the tested form may be a part): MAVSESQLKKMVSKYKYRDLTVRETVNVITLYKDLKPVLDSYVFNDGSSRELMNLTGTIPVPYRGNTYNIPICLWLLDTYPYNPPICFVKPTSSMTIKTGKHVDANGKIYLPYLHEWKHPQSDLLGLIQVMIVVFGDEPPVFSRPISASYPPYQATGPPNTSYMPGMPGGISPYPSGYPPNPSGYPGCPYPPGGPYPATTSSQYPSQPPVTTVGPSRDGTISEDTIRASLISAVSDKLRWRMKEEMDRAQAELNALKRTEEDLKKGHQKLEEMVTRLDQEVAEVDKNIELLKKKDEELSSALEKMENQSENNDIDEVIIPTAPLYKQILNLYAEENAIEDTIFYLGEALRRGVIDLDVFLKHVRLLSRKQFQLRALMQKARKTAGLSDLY
Summary of the method: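 Binding of a FITC-tagged PTAP-motif peptide (50 nM) to the Tsg101 binding domain (10 uM) is monitored by fluorescence polarization. Compounds are pin-delivered before peptide addition, and incubation runs 20 min at room temperature.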

[2] = molecular target: Beta-2 adrenergic receptor (Homo sapiens) (UniProt P07550); experiment: qHTS validation assay of beta-arrestin-biased ligands of beta2-adrenergic receptor (AID 485366)
Sequence of Beta-2 adrenergic receptor (Homo sapiens) (P07550 whole entry, looked up): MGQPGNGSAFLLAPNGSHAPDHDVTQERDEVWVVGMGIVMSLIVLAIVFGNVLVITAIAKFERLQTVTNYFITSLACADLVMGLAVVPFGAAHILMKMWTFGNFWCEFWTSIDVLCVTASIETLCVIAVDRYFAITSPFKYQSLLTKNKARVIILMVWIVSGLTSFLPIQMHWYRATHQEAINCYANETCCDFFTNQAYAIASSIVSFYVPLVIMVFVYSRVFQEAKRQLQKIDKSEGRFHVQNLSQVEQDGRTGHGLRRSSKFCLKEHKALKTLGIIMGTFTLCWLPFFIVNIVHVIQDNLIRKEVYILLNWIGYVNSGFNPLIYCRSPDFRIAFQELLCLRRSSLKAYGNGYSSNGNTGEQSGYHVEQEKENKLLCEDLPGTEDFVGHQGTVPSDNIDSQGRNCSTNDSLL
Text: NIH Molecular Libraries Probe Production Network [MLPCN]
NIH Chemical Genomics Center [NCGC]
PI: Bryan Roth and Bob Lefkowitz
The concept of biased agonism is an emerging concept of molecular pharmacology which proposes that seven transmembrane receptors (7TMRs) or G protein-coupled receptors (GPCRs), exist in multiple signaling conformations and complexes and that ligands (either agonists or antagonists) can induce signaling biased responses for distinct signal transduction cascades.
Furthermore, accumulating evidence over the last decade has drawn attention to a novel function of beta-arrestins as signal transducers that scaffold various signaling molecules upon activation of 7TMRs. […] This beta-arrestin-biased signaling presumably leads to distinct physiological outcomes from those by G protein activation.
Additionally, the active receptor conformations which […] on this beta-arrestin signaling are likely different from those activating G protein signaling
The goal of this screening project will be to discover and optimize novel beta-arrestin-biased ligands for beta2-AR signaling. […]
Tango cells were dispensed into white, solid, tissue-culture-treated 1536-well plates at 1500 cells/well in DMEM, containing 1% fetal bovine serum (FBS). […] Plates were then incubated for 15 minutes at room temperature, and subsequently measured on a ViewLux plate reader for luminescent signal using a clear filter with a 10 second exposure and 2x binning. The %Activity was determined from the corrected luminescence values.
Concentration-response curves were fitted to the signals arising from the resulting luminescence. The concentration-effect curves were then classified based on curve quality (r2), response magnitude and degree of measured activity, and compounds were subsequently categorized based on their curve class.
Keywords: biased agonism, beta2-AR, beta-arrestin, GPCR, 7TMR, Tango, luminescence, MLSMR, MLPCN, NIH Roadmap, qHTS, NCGC

[3] = Quantitative high throughput screen for delayed death inhibitors of the malarial parasite plastid, 48 hour incubation (AID 488752); note: nearly all actives have a fitted effect of over 65% in size
Summary of the method: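 Readout is firefly luciferase luminescence from a reporter integrated into the parasite genome, with lower signal taken as inhibited growth. Infected red cells (0.1% parasitemia, 2% hematocrit final) are cultured with compound for one 48 h cycle at 37 C.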

[4] = molecular target: Thioredoxin reductase 1, cytoplasmic (Rattus norvegicus) (UniProt O89049); experiment: qHTS Assay for Substrates of Mammalian Selenoprotein Thioredoxin Reductase 1 (TrxR1) (AID 488772);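 note: NADPH fluorescence in the first read after selenite addition and not the 8 min delta; a drop in NADPH fluorescence below the no-compound background marks a TrxR1 substrate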
Sequence of Thioredoxin reductase 1, cytoplasmic (Rattus norvegicus) (O89049 whole entry, looked up): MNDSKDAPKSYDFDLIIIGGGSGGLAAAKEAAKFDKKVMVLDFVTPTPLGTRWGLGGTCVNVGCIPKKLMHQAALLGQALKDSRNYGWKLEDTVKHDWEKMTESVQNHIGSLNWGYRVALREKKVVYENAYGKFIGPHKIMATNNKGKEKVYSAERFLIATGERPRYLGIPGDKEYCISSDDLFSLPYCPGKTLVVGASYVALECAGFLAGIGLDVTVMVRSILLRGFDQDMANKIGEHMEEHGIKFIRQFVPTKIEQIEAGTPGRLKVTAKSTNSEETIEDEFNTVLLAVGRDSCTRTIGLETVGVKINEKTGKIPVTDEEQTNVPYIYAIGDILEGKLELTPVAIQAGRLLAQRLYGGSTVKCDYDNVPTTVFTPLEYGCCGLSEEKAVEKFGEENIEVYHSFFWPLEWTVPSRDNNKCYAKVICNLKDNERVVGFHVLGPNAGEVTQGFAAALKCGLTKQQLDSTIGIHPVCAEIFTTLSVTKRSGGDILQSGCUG
Summary of the method: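 Quantitative HTS in Tris-HCl buffer at pH 7.5 with EDTA and Tween-20, using rat TrxR1, 400 uM NADPH and 400 uM selenite (final). A fall in initial NADPH fluorescence relative to background marked substrate behaviour.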

[5] = molecular target: Thioredoxin reductase 1, cytoplasmic (Rattus norvegicus) (UniProt O89049); experiment: qHTS Assay for Inhibitors of Mammalian Selenoprotein Thioredoxin Reductase 1 (TrxR1) (AID 488773);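 note: drop in NADPH fluorescence over an 8 min run after selenite addition; nearly all actives have a fitted effect of over 40% in size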
Summary of the method: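 Steps: enzyme (90 nM) plus NADPH (400 uM final), 5 min at ~22 deg C; compound added, 15 min; selenite (400 uM final) added; fluorescence followed for 8 min. Concentration-response curves derived from the normalized delta values.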

[6] = molecular target: Flap endonuclease 1 (Homo sapiens) (UniProt P39748); experiment: qHTS Validation Assay for the Inhibitors of Human Flap endonuclease 1 (FEN1) (AID 488816)
Sequence of Flap endonuclease 1 (Homo sapiens) (P39748 whole entry, looked up): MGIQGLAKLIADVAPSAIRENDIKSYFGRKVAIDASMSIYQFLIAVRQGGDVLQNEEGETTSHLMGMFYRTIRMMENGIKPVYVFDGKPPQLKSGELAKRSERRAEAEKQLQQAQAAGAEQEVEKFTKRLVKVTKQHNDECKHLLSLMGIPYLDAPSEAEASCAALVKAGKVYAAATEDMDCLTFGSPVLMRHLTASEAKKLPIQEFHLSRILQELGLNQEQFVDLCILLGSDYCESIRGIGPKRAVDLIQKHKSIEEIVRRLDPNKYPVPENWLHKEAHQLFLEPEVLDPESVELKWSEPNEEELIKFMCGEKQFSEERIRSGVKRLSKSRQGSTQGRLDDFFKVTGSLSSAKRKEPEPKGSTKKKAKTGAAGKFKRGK
Summary of the method: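 Human FEN1 (10 nM) preincubated 15 min at room temperature with compounds, then flap DNA substrate added at 50 nM final. Fluorescence read at 0 and 15 min; concentration-response fitted with four-parameter Hill equation.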

[7] = molecular target: M-phase phosphoprotein 8 (Homo sapiens) (UniProt Q99549); experiment: qHTS Validation Assay for Inhibitors for MPP8 Chromodomain Interactions with Methylated Histone Tails (AID 488949); note: nearly all actives have a fitted effect of over 55% in size; note: potency is the fitted concentration of half-maximal effect
Sequence of M-phase phosphoprotein 8 (Homo sapiens) (Q99549 whole entry, looked up): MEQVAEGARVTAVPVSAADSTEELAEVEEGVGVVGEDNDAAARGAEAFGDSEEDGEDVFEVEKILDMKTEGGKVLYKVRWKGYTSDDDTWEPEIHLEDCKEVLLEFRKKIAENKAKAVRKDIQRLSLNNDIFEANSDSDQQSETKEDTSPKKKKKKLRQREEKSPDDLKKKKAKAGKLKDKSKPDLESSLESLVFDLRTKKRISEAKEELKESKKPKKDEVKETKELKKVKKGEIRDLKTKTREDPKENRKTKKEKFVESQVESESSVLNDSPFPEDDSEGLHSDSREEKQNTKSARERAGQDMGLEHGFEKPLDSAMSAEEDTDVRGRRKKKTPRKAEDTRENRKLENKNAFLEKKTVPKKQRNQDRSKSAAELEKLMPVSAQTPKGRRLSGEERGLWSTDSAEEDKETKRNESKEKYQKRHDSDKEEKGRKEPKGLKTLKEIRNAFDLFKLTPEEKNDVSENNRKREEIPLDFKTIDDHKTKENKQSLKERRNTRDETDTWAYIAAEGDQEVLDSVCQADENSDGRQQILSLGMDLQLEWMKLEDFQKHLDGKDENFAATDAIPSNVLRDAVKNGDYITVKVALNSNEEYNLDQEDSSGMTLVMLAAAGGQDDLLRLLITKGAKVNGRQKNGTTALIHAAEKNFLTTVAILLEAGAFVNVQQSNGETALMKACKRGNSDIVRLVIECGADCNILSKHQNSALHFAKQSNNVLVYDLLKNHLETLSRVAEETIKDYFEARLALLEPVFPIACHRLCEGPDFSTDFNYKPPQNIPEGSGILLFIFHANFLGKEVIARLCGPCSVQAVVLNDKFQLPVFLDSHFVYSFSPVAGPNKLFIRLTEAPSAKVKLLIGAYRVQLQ
Text: As our understanding of epigenetics expands, it is becoming clear that players in this field are potential targets for drug development. This area of epigenetic therapy has established applications for the treatment of cancer and neurological diseases. We have been involved in this field for a number of years and have performed high-throughput screens to identify the first small molecule inhibitors of protein methyltransferases. These methyltransferases target multiple substrates, and thus regulate many arms of an epigenetic pathway. The methylation of different substrates often generates docking sites for effector proteins that harbor binding domains (chromo, tudor, PHD, MBT and ANK repeats). It has been proposed that the binding sites generated for different proteins by these post-translational modifcations mediate downstream effects on chromatin. Consistent with this theory, di- and tri-methylation of histone H3K9 facilitates the binding of heterochromatin protein HP1. The HP1 protein harbors a chromodomain that is responsible for the methyl-dependent interaction between HP1 and lysine 9 of histone H3. HP1 was first described in flies as a heterochromatin associated protein that can regulate gene silencing. It harbors a chromodomain that binds H3K9me3. In addition, it harbors a chromoshadow domain that interacts with a large number of proteins that are involved in heterochromatin formation and gene repression. There are three highly related HP1 isoforms. All three variants are associated with pericentric heterochromatin and it is not clear whether they have specific or redundant functions. MPP8 is also involved in the repression of gene in euchromatic regions (unpublished data) and like HP1 its chromodomain binds H3K9me3. MPP8 harbors an ankyrin repeat region that is likely involved in binding and recruiting interacting proteins with transcriptional repressive function, much like the chromoshadow domain of HP1 does. We hypothesize that by inhibiting specific protein-protein interactions we will be able to develop compounds that block a single arm of an epigenetic pathway. The specificity attained by blocking a single protein-protein interaction will be far greater than that attained by blocking the enzyme that regulates one of many interactions. Low-affinity protein-protein interactions (Kd in the single- to double-digit micromolar range) such as those discussed here have been very difficult to assay by traditional techniques such as fluorescence polarization or fluorescence resonance energy transfer. We have developed a sensitive chemiluminescence-based assay (Quinn, et al. 2009), which serves as the starting point for this project. The following is a validation assay to identify lead compounds that can block methyl-dependent protein-protein interactions (specifically MPP8), which can be used as probes to analyze these methyl-driven interactions and perhaps even developed into targeted epigenetic therapies. Assay Provider: Mark T. Bedford, MD Anderson Screening Center PI: Austin, C.P. Screening Center: NIH Chemical Genomics Center [NCGC]
To each well, 2 uL of MPP8 protein (final 50 nM) and 1 uL biotinylated histone peptide trimethylated at Lys9 [b-H3(1-18)K9me3] (final 50 nM) was added in 1x PBS buffer, pH 7.4, containing 0.01% Tween-20 using a nanoliter dispenser. Formation of a protein-peptide complex proceeded at room temperature for 30 min. A Kalypsys pin-tool was employed to transfer 23 nL of library compound solution in DMSO to each well. […]

[8] = qHTS Validation Assay to Find Inhibitors of Chronic Active B-Cell Receptor Signaling (AID 485345; active = well fitted curve in the direction sought with a large enough effect in the main read-out, with a control signal flat, not every such curve was filed as active)
Summary of the method: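 TMD8 ABC-DLBCL cells stably carrying doxycycline-inducible IkappaBalpha–green luciferase fusion plus unfused red luciferase; compounds 46 uM to 3 nM, 4 h at 37C with doxycycline. Corrected green/red luminescence ratio normalized to 10 uM MG-132 and basal cell wells; curves fitted.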

[9] = molecular target: ATP-dependent 6-phosphofructokinase (Trypanosoma brucei brucei) (UniProt O15648); experiment: qHTS Validation Assay to Find Inhibitors of T. brucei phosphofructokinase (AID 485368); conditions: T. brucei PFK enzyme assay, qHTS 7-point titration; at 57.5 µM (top of the series)
Sequence of ATP-dependent 6-phosphofructokinase (Trypanosoma brucei brucei) (O15648 whole entry, looked up): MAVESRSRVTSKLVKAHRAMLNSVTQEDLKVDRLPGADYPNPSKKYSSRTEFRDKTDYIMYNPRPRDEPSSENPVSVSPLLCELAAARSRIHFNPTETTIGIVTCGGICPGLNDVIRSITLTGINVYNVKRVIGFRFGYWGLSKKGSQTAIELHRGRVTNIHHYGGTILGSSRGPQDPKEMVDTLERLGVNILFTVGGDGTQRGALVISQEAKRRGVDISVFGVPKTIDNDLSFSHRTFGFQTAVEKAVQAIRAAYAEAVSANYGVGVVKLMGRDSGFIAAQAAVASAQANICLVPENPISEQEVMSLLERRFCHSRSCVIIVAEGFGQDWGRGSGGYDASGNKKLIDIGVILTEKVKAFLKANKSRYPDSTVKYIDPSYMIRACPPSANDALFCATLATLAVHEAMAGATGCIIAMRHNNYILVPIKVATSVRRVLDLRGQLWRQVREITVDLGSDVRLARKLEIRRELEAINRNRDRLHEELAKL
Summary of the method: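 Enzyme reaction in triethanolamine buffer pH 8.0 with 5 mM MgCl2, 0.01% Tween20 and 0.1% BSA; PFK 1.25 nM, F6P 0.5 mM, ATP 0.1 mM, 45 min RT. ADP quantified by ADP-Glo.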

[10] = Quantitative high throughput screen for delayed death inhibitors of the malarial parasite plastid, 96 hour incubation (AID 488745);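 note: luciferase-expressing P. falciparum in erythrocytes at 2% hematocrit and 0.1% parasitemia; nearly all actives have a fitted effect of over 70% in size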
Summary of the method: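 Infected erythrocytes were added to compound in Albumax-supplemented RPMI 1640 at 0.1% parasitemia and 2% hematocrit (final), incubated 96 h at 37 C under 5% CO2, then luciferase reagent was added and luminescence measured.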

SMILES | outcome [1] | outcome [2] | outcome [3] | outcome [4] | outcome [5] | outcome [6] | Potency [7] | outcome [8] | outcome [9] | outcome [10]
NC(N)=NCc1cccc(I)c1 | inactive | inactive | inactive | inactive | inactive | inactive | inactive |  |  | 
CCOC(=O)[C@H](CCc1ccccc1)N[C@@H](C)C(=O)N1[C@H](C(=O)O)C[C@H]2CCCC[C@@H]21 | inactive | inactive |  | inactive | inactive | inactive | inactive | inactive | inactive | 
CN=C(N)NCCC[C@H](N)C(=O)O | inactive | inactive |  | inactive | inactive | inactive | inactive | inactive | inactive | 
CC(C)(C)NC[C@H](O)COc1nsnc1N1CCOCC1 | inactive |  |  | inactive | inactive | inactive | inactive | inactive |  | 
CC(=O)OCC1=C(C(=O)O)N2C(=O)[C@@H](NC(=O)CSc3ccncc3)[C@H]2SC1 |  |  | inactive |  |  |  | 31.6 µM (active) |  |  | inactive
